Results on 34 compounds are retold here after PubChem BioAssay (NCATS).

Molecules are shown by their SMILES. Records with an inconclusive call do not appear. A number with no mark means an inactive call. Active and inactive are the calls of the source. Calls follow the shape of the dose curve; as a rule, active = well fitted inhibition curve with a large enough effect; inconclusive = small, poorly fitted or top-dose-only effect; inactive = flat fitted curve, though single readings scatter.
Potency is read from the fitted curve at half-maximal effect.

The assay has as its system Zika virus NS2B-NS3 protease. Kind of assay: Primary screen GU AMC qHTS for Zika virus inhibitors (AID 1347154). Also: nearly all actives have a fitted effect of over 70% in size.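 As to activity change, negative = inhibition: 0% = no-inhibitor control and -100% = no-enzyme control.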 Conditions: Zika NS2B-NS3 unlinked protease, AMC fluorogenic substrate; series mostly up to 54.1 µM; activity change, negative = inhibition: at the top concentration. The method, boiled down: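 Unlinked Zika NS2B hydrophilic domain/NS3 protease domain noncovalent complex (25 nM final) in 10 mM Tris-HCl pH 8.0, 0.01% Tween 20, with AMC peptide substrate. Fluorescence (ex 340, em 450 nm) change over 15 min, room temperature; percent inhibition fitted to 4-parameter Hill equation.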
(In qHTS, concentration-response curves come from the screen itself.)
On to `NC(=O)NNc1ccccc1`, for which the “activity change, negative = inhibition” value was 0.111%.

With `O=S(=O)(O)c1cc(I)c(O)c2ncccc12`, the “activity change, negative = inhibition” value was -0.339%.

Take `COC(=O)[C@H]1[C@H]2C[C@@H]3c4[nH]c5cc(OC)ccc5c4CCN3C[C@H]2C[C@@H](OC(=O)COc2ccc(OC)cc2)[C@@H]1OC`: the “activity change, negative = inhibition” value is -1.74%.

Take `CCCc1c(OCCCCc2nn[nH]n2)ccc(C(C)=O)c1O`: the Potency result is “inactive”.

For `C[C@H](NC(CCc1ccccc1)C(=O)O)C(=O)N1CCC[C@H]1C(=O)O` (some centres undefined), the “activity change, negative = inhibition” value was 2.89%.

With `CCOC(=O)c1ccc(O)cc1`, the “activity change, negative = inhibition” value is -2.5%.

Regarding `CCCCCCCCCCCCOS(=O)(=O)O`, the “activity change, negative = inhibition” value is -2.78%.

Turning to `CC1=C(C/C=C(\C)CCC[C@H](C)CCC[C@H](C)CCCC(C)C)C(=O)c2ccccc2C1=O`, the “activity change, negative = inhibition” value was -4.74%.

Regarding `O=C(O)c1ccccn1`, the “activity change, negative = inhibition” value is 0.203%.

As to `O=Cc1ccccc1C=O`, the “activity change, negative = inhibition” value is -2.77%.

For `CC1CC(OC(=O)C(O)c2ccccc2)CC(C)(C)N1C` (centres undefined), the “activity change, negative = inhibition” value was -2.62%.

Regarding `N[C@H]1C(O)O[C@H](CO)[C@@H](O)[C@@H]1O` (some centres undefined), the “activity change, negative = inhibition” value was -3.93%.

For `N[C@@H](CSCCCO)C(=O)O`, the “activity change, negative = inhibition” value is -5.99% [at 25.8 µM].

Take `[Cl][In]([Cl])[Cl]`: the Potency is 11.2 µM (active).

Turning to `CN1[C@@H]2CC[C@H]1CC(OC(=O)C(O)c1ccccc1)C2` (some centres undefined), the “activity change, negative = inhibition” value was 4.74%.

On to `COc1ccc(S(=O)(=O)Nc2nnc(CC(C)C)s2)cc1`, for which the “activity change, negative = inhibition” value is -1.84%.

With `NCCNCCNCCNCCN`, the activity change, negative = inhibition is -0.671% [at 6.83 µM].

For `CCN(CC)CCSC(=O)C(c1ccccc1)c1ccccc1`, the “activity change, negative = inhibition” value is 2.7%.

Consider `O=C(O)c1ccccc1-c1ccc(C(F)(F)F)cc1`, for which the “activity change, negative = inhibition” value is 2.22%.

Take `CC(O)COc1ccccc1` (centres undefined): the “activity change, negative = inhibition” value is 0.675%.

`N[C@H](C(=O)O)c1ccc(O)cc1`: the “activity change, negative = inhibition” value was -4.27% [at 25.8 µM].

Consider `CC(=O)Oc1ccc(C2(c3ccc(OC(C)=O)cc3)C(=O)Nc3ccccc32)cc1`, for which the “activity change, negative = inhibition” value is 0.223%.

Turning to `CCn1cc(C(=O)O)c(=O)c2cnc(N3CCNCC3)nc21`, the “activity change, negative = inhibition” value is 1.68%.

In the case of `O=C(O)CC(O)C(=O)O` (centres undefined), the “activity change, negative = inhibition” value was 4.13%.

`CC[C@@]1(c2ccccc2)NC(=O)N(C)C1=O`: the “activity change, negative = inhibition” value was 1.35%.

Regarding `COc1cc(C)c(Cc2cnc(N)nc2N)cc1OC`, the “activity change, negative = inhibition” value was 0.0902%.

As to `CC(=O)c1ccc2c(c1)N(CCCN(C)C)c1ccccc1S2`, the Potency result was “inactive”.

Turning to `CC[N+](CC)(CC)CCOc1ccc(/C=C/c2ccccc2)cc1`, the Potency result was “inactive”.

In the case of `Nc1ccc(S(=O)(=O)NC(=O)c2ccccc2)cc1`, the “activity change, negative = inhibition” value is -3.58%.

For the compound `Cc1ncc([N+](=O)[O-])n1CC(O)CCl` (centres undefined), the “activity change, negative = inhibition” value was -4.7%.

Take `CC1(C)S[C@@H]2[C@H](NC(=O)Cc3ccccc3)C(=O)N2[C@H]1C(=O)O` (tested in a mixture with another compound): the “activity change, negative = inhibition” value is -0.605%.

Take `O=C(O)Cc1sc(-c2ccccc2)nc1-c1ccc(Cl)cc1`: the “activity change, negative = inhibition” value was -6.46%.

Regarding `CCCCC(CC)COC(=O)c1ccccc1O` (centres undefined), the “activity change, negative = inhibition” value was -0.395%.

As for `O=S(=O)(O)NC1CCCCC1`, the “activity change, negative = inhibition” value is 2.13%.
